Screening data from PubChem BioAssay.
Sampled rows, rich in hits. Any-hit rate of the full collection: about 3.4%.
GPR151 ag: activates the human receptor GPR151. activation, % at 11.2 µM. PathHunter beta-arrestin GPR151 cells, luminescence. hit rate 1% among 650,000. Q8TDV0; in the data active = activation above about 4.9%;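 also: 0% = median of compound wells and 100% = cells with positive control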
TEAD-YAP inh: TEAD-YAP interaction inhibition; HEK-TIYL cells, TEAD-Gal4/YAP UAS-luciferase luminescence; inhibition, % at 9.12 µM; hit rate 1.4% among 640,000; in the data active = inhibition above about 32%;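 also: 0% = median of test compound wells and 100% = reference inhibitor wells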
MITF inh: blocks human microphthalmia-associated transcription factor; O75030; AlphaScreen MITF homodimerization, bead proximity signal; inhibition, % at 2.6 µM; hit rate 0.91% among 650,000; in the data active = inhibition above about 50%;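 also: 0% = vehicle wells with protein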
Target sequence (O75030 whole entry, looked up): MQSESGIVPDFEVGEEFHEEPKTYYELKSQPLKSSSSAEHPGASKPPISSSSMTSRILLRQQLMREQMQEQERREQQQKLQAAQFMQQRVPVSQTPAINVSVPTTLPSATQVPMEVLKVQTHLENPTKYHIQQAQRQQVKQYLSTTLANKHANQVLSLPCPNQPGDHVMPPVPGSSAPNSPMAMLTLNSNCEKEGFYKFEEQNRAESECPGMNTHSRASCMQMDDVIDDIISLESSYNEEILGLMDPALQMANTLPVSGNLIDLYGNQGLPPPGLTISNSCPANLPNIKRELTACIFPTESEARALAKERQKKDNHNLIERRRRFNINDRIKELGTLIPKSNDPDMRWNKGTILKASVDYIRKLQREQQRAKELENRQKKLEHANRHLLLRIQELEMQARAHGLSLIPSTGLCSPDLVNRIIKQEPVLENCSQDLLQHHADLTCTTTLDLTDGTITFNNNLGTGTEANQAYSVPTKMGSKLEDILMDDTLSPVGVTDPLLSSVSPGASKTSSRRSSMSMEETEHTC
FBW7 act: activators of human E3 ligase FBW7; AID 1259310; normalized activity (activation), % at 26.1 µM; Q969H0; AlphaScreen FBW7–phospho-cyclin E peptide binding, activator screen; hit rate 0.13% among 650,000; in the data active = normalized activity above about 1.9%;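 also: purified mutant Fbw7 with reduced substrate affinity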
An asterisk follows results filed as active.

SMILES	GPR151 ag	TEAD-YAP inh	MITF inh	FBW7 act
COc1ccc(CC(=O)Nc2cc(Nc3ccccc3-c3ncco3)c(C(F)(F)F)cn2)cc1	-0.7	53.7*	-13.6	-0.1
CC(=O)CC(=O)Nc1ccnn1-c1ccccc1	-1.2	1.4	-16.7	-0.1
Cc1ncn(-c2ccc(Nc3nccc(-c4ccc(N5CCCC(O)C5)c(C#N)c4)n3)cc2)n1 (stereo not drawn)	1.8	34.6*	-6.1	-0.1
Cc1cnc(N2CCc3ccccc3C2)nc1NCCCN1CCCC1=O	1.6	-0.7	-2.7	0.3
COc1cc(-c2nc(Nc3ccc(C)c(Cl)c3)c3ccccc3n2)cc(OC)c1OC	0.3	51.7*	1.2	0.4
COc1ccc(CN2CCC(O)CC2)c(OC)c1	1.3	3.4	31.9	-0.1
CCSc1nnc(NC(=O)CSc2nnc(Cc3cccn3C)n2C)s1	1.5	-0.9	-0.7	0.2
CN1CCN(c2ncn(-c3ccc(Nc4nccc(-c5cc(F)cc(N(C)C)c5)n4)cc3)n2)CC1	-0.2	35.2*	2.4	-0.2
CC(C)c1ccc2oc(-c3cc(N)ccc3O)nc2c1	-3.6	63.9*	11.0	-0.2
Cc1c(Cl)c(C)c(C2=NON3N(C(=O)Nc4ccccc4)c4ccccc4N23)c(C)c1Cl	-0.4	-26.1	16.2	0.2
O=C(O)c1cocc1C(F)(F)F	1.0	13.3	-5.9	0.1
CCCCOc1ccc(C(=O)Nc2cc(C)ccn2)cc1	-7.0	51.7*	8.4	0.1
CCOC(=O)N1CCc2c(sc(NC(=O)/C=C/c3ccccc3Cl)c2C#N)C1	-0.7	-2.3	-6.3	-0.1
CC1=C(C(=O)OC2CCCCC2)C(c2cccc(Br)c2)n2nnnc2N1 (stereo not drawn)	0.0	-3.4	7.6	0.1
Cc1cccc(NC(=O)CCC2CCN(C(=O)C3CC(C(C)C)=NO3)CC2)c1 (stereo not drawn)	1.1	-17.2	-2.6	-0.1
CC(C)Oc1ccccc1/C=C1/SC(N2CCN(C)CC2)=NC1=O	-1.1	-8.5	-7.0	0.0
CCOC(=O)c1ccc(CN2C(=O)C(=O)c3cc(OC(F)(F)F)ccc32)o1	-0.8	66.5*	-3.1	-0.2
Cc1nc2ccccn2c1C(=O)NCc1ccccc1	4.8	-4.8	-1.7	-0.3
CCCNc1cc(C)nc(Oc2ccccc2)n1	1.4	80.3*	-8.7	-0.1
COc1cccc(-c2nc3n(n2)C(c2cccc(OC)c2OC)C(C(N)=O)=C(C)N3)c1 (stereo not drawn)	0.2	-16.3	-0.1	0.0
O=C(NCCO)/C(=C/c1cccc([N+](=O)[O-])c1)NC(=O)c1cccc(Br)c1	0.8	0.3	3.9	0.1
CC(=O)Oc1cccc(N2Cc3ccccc3C2=O)c1	-4.5	73.0*	-1.8	-0.1
O=C(NCc1ccncc1)c1ccccc1CCc1ccccc1	1.6	-4.1	14.7	0.0
COc1ccc(S(=O)(=O)N2CCN(CC(=O)c3ccc(OC)c(OC)c3)CC2)cc1	1.4	-3.2	0.8	-0.3
Cc1ccc(C2C(C(=O)OCC(C)C)C(=O)CC(C)(O)C2C(=O)OCC(C)C)cc1 (stereo not drawn)	0.3	3.2	-2.3	0.0
SMILES	GPR151 ag	TEAD-YAP inh	MITF inh	FBW7 act
O=[N+]([O-])/C(C(Cl)=C(Cl)Cl)=C(\N1CCOCC1)n1nnc2ccccc21	0.8	8.4	0.6	-0.3
COc1ccc(C(=O)C[n+]2cc(-c3ccc(OC)cc3)n3c2CCCCC3)cc1	0.3	38.0*	-3.1	-0.1
CC(C)CN1C(=O)c2ccccc2C(C(=O)N2CCN(C)CC2)C1c1cccs1 (stereo not drawn)	-1.4	0.0	-7.0	-0.1
CC1=NN(c2ccc(Cl)cc2)C(=O)/C1=C/c1ccc2c(c1)OCO2	0.3	0.5	6.6	-0.2
CCOC(=O)c1c(C)oc2ccc(NS(=O)(=O)c3ccc(Cl)cc3)cc12	0.4	10.7	2.9	0.0
O=C(CS(=O)(=O)O)c1ccc(Cl)cc1	1.2	9.9	-3.1	-0.2
Oc1c(C(c2ccncc2)N2CCOCC2)ccc2cccnc12 (stereo not drawn)	1.5	71.1*	90.0*	-0.2
Cc1cc(C)cc(NC(=O)c2cc3ccccc3o2)c1	-0.6	-26.6	2.0	0.0
CCOc1ccc(-c2cnc3ccccc3n2)cc1	-5.3	75.3*	8.1	0.2
O=C1CCCN1CCCNc1nc(NC2CCN(Cc3ccccc3)CC2)nc2c1ncn2CCN1CCCC1=O	0.6	1.5	-1.6	-0.1
CCOC(=O)c1c(C)sc2c3c([nH]c12)CCCC3	1.0	61.6*	4.1	0.1
COc1ccc(NC(=O)C(=O)NCC2CCCN2S(=O)(=O)c2ccc(C)cc2)cc1 (stereo not drawn)	1.7	60.8*	-14.9	0.1
CC(C)NC(=O)CNCc1ccc2c(c1)OCO2	1.3	-3.8	34.0	0.0
CCC(=O)NC(c1ccccc1OC)c1cc([N+](=O)[O-])c2cccnc2c1O (stereo not drawn)	0.7	-11.6	97.6*	-0.8
O=S(=O)(c1ccc(C2Nc3ccc(F)cc3C3C=CCC32)cc1)N1CCOCC1 (stereo not drawn)	0.8	-3.5	3.7	-0.1
CC(=O)c1c(C)oc2ccc(NS(=O)(=O)c3c(C)cc(C)cc3C)cc12	2.5	37.0*	0.2	0.1
CN(C)c1ccc(Nc2nc(-c3ccccc3)cs2)cc1	-7.3	43.1*	38.3	-0.1
Nc1cccc(-c2nc(NCc3nc4ccccc4[nH]3)c3ncn(-c4ccccc4)c3n2)c1	-1.5	34.6*	14.0	0.0
O=C(NCC1Cc2cc(Cl)cc(-c3ncccn3)c2O1)c1ccc(N2CCCC2)cc1 (stereo not drawn)	-0.6	45.5*	1.9	0.0
CCC(=O)N1c2ccccc2C(=C2SC(C(=O)OC)=C(C(=O)OC)S2)C(=S)C1(C)C	-1.2	3.3	24.3	-0.2
CN1CCN(c2ccc(-c3nc(NCCO)c4ncn(-c5ccccc5)c4n3)cc2)CC1	-0.5	73.2*	-11.2	0.1
CCOc1ccc2nc(N3CCC(C(=O)O)CC3)sc2c1	0.8	58.0*	-1.4	-0.3
Cc1cc(C(=O)COC(=O)c2ccccc2Br)c(C)n1CC1CCCO1 (stereo not drawn)	-5.6	91.5*	0.1	-0.1
CCOc1ccc(-n2nc3ccc(NC(=O)c4ccc(-c5ccc([N+](=O)[O-])cc5)o4)cc3n2)cc1	-0.2	0.2	4.8	-0.1
O=C1/C(=C/c2ccco2)SC(=S)N1c1cccnc1	-2.0	-11.5	68.3*	-0.5
SMILES	GPR151 ag	TEAD-YAP inh	MITF inh	FBW7 act
Cc1cccc(C)c1NC(=S)N(Cc1cccnc1)Cc1ccco1	2.1	-6.0	-3.1	0.0
O=C1CCCN1CCCNc1nc(N2CCN(c3ccccn3)CC2)nc2c1ncn2-c1ccsc1	-3.3	58.2*	-7.5	-0.1
COc1ccc(NC(=O)CN(C)S(=O)(=O)c2cccc3cnccc23)cc1OC	0.3	42.1*	27.2	-0.1
CCCCC(=O)Nc1ccc(C(=O)Nc2cc(C)on2)cc1	-1.7	0.1	7.2	0.4
CCn1c(SCC(=O)c2ccccc2)nnc1-c1ccccn1	0.0	-58.3	6.2	-0.5
NNC(=O)/C(=C/c1cccs1)NC(=O)c1ccccc1Cl	-1.6	42.4*	11.3	1.3
CC(C)n1c(Nc2cccc(N(C)C)c2)nc2c(NCCCN3CCCC3=O)ncnc21	-1.2	-12.4	-4.1	0.0
